# Laboratory results from PubChem BioAssay AID504329 (Southern Research Specialized Biocontainment Screening …, 2011).
# In all, about 340,000 compounds went through this assay and about 1,000 (0.29%) were called active. These entries were drawn from the full list. Measured potencies and affinities stand elsewhere. Values without a mark were called inactive. Rule as the data show it: inconclusive = inhibition above about 27% without an active follow-up result; inactive = below that.
# Test: H1N1 influenza NS1A inhibitors, functional cell based assay (AID 504329)
# Conditions: percent inhibition, at 12.5 µM, stronger effect = higher value
row,Structure (SMILES),inhibition [%]
1,O=C(CNC(=O)c1ccco1)N/N=C/c1c[nH]c2ccccc12,-1
2,Cc1c(C=C2C(=O)NC(=O)NC2=O)c(=O)n(-c2ccccc2)n1C,-5.56
3,Cc1c(NN=C(C#N)C#N)c(=O)n(-c2ccccc2)n1C,-11.5
4,Cc1c(NC(C)C)c(=O)n(-c2ccccc2)n1C,-3.1
5,CCS(=O)(=O)Nc1c(C)n(C)n(-c2ccccc2)c1=O,-2.8
6,COC(=O)C(=NNc1c(C)n(C)n(-c2ccccc2)c1=O)C(=O)OC,-4.26
7,C=CCSC(=S)Nc1c(C)n(C)n(-c2ccccc2)c1=O,-2.87
8,Cc1c(NS(=O)(=O)c2ccc(Br)cc2)c(=O)n(-c2ccccc2)n1C,-8.19
9,Cc1c(NP(=O)(c2ccc(Br)cc2)c2ccc(Br)cc2)c(=O)n(-c2ccccc2)n1C,-4.88
10,CCN(C(=O)COC(=O)CNS(=O)(=O)c1ccc2ccccc2c1)C1CCCCC1,-3.12
11,CCn1c(=O)[nH]c(=O)c2c(N)c(C(=O)c3ccccc3OC)sc21,14.2
12,CCC(CC)CN1CCC(CN2C(=O)C(=O)NC[C@@H]2[C@@H](C)CC)CC1,-5.8
13,CC(=O)c1cccc(NC(=O)C2CCN(C(=O)c3cccs3)CC2)c1,-11.1
14,Cc1ccc(SCC(=O)OCC(=O)Nc2ccc3[nH]c(=O)[nH]c3c2)cc1C,-0.9
15,COc1ccccc1NC(=O)/C(=C\c1cccs1)NC(=O)c1ccco1,2.01
16,COc1ccc2c(COC(=O)CC3Sc4ccccc4NC3=O)cc(=O)oc2c1 (stereo not given),-3.14
17,Cc1c(NC(=O)CN2C(=O)C(=O)N(Cc3ccccc3)C2=O)c(=O)n(-c2ccccc2)n1C,-4.35
18,Cc1c(NC(=O)NCc2ccccc2)c(=O)n(-c2ccccc2)n1C,0.65
19,COc1ccc(/C=N/NC(=O)c2cc(C)oc2C)cc1OCc1ccccc1,9.7
20,COc1ccc(/C=N/NC(=O)c2ccco2)cc1OCc1ccccc1,0.58

row,Structure (SMILES),inhibition [%]
1,CC(C)CCNC(=O)NC(=O)COc1ncnc2sccc12,-13.5
2,O=C(CSc1nncs1)Nc1cc(S(=O)(=O)N2CCOCC2)ccc1N1CCCC1,-2.14
3,O=C(COc1ccccc1[N+](=O)[O-])N1CCN(C(=O)c2ccco2)CC1,8.66
4,CCOc1ccc2c(c1)C(=NNC(=O)c1ccccn1)c1cc(OCC)ccc1-2,7.92
5,COc1ccc2c(c1)C(=NNC(=O)c1ccccn1)c1cc(OC)ccc1-2,-2.18
6,C/C(=N\NC(=S)NC1CCCCC1)c1cccs1,7.94
7,CCNC(=S)N1CCN(c2ccccn2)CC1,-6.5
8,C/C(CC(=O)NC1CCCCCC1)=N\NC(=O)c1cnccn1,2.22
9,C/C(=N\NC(=S)NC1CCCCC1)c1ccccc1,11.5
10,S=C(NC1CCCC1)N1CCN(c2ccccn2)CC1,-9.04
11,CC(=O)c1nccs1,-23
12,C/C(=N/NC(=O)c1cnccn1)c1ccncc1,2.49
13,C/C(=N\NC(=O)C1CC1)c1cccnc1,-3.09
14,COc1cc(SC)ccc1C(=O)Nc1ccc2c(c1)CCN2S(C)(=O)=O,0.73
15,CC(=O)Nc1cc(C(=O)OCC(=O)c2ccc(C)cc2)ccc1C,2.61
16,CCOc1ccc(-c2nc(S(=O)(=O)c3ccccc3)c(N3CCOCC3)o2)cc1,6.87
17,CNC(=O)c1c(NC(=O)C2=COCCO2)sc2c1CCC(C)C2 (stereo not given),-0.48
18,COc1ccc(CCN(Cc2ccccn2)C(=S)Nc2ccccc2F)cc1OC,2.66
19,Cc1cccc(N2CCN(C(=O)CCn3c(=O)[nH]c4ccsc4c3=O)CC2C)c1 (stereo not given),14.2
20,CC(C)[C@H](NC(=O)OCc1ccccc1)C(=O)OCC(=O)Nc1ccc(N2CCOCC2)cc1,-2.26

row,Structure (SMILES),inhibition [%]
1,O=C(CSc1ccccn1)Nc1ccc(NC(=O)CSc2ccccn2)cc1,3.94
2,O=C(CSc1ncccn1)Nc1ccccc1,-12.3
3,O=C(CSc1nnc(-c2ccccn2)o1)Nc1ccccc1,-0.31
4,O=C(CSc1ccc(C(F)(F)F)cn1)Nc1ccccc1,-2.05
5,O=C(N/N=C/C1CC2CCC1C2)c1ccc2c(c1)OCO2 (stereo not given),4.78
6,Cc1ccccc1C(=O)c1cccn1CC(=O)NCCCc1ccccc1,-0.87
7,CCOC(=O)c1c(C)[nH]c(C(=O)OCc2ccc(F)cc2)c1C,-5.78
8,CCOC(=O)C1=C(c2ccccc2)NC(=O)NC1c1ccc(OCC#N)c(OC)c1 (stereo not given),1.47
9,CCOc1ccc(C2NC(=O)NC(C)=C2C(=O)OCc2ccccc2)cc1 (stereo not given),-2.43
10,CCOC(=O)C1=C(COc2ccccc2)NC(=O)NC1c1ccc(Cl)cc1 (stereo not given),3.45
11,CCOC(=O)C1=C(c2ccccc2)NC(=O)NC1c1ccc(OC)c(OC)c1 (stereo not given),-15.2
12,CCOC(=O)[C@@H]1[C@H]2COc3cc(OC)ccc3[C@@H]2N2C(=O)N(c3cccc(C)c3)C(=O)[C@]12C,2.49
13,COc1ccc(C2=CC(c3ccc(OC)c(OC)c3)c3c(c4ccccc4oc3=O)O2)cc1OC (stereo not given),26.9
14,Cc1ccc(NC2(C(N)=O)CCCC2)cc1,-3.06
15,CCC1=C(C)C(N2CCOCC2)=NP(N2CCOCC2)(N2CCOCC2)=N1,3.31
16,CCC(Sc1nc(C)cc(=O)[nH]1)C(=O)Nc1sc2c(c1C#N)CCCC2 (stereo not given),-5.51
17,CCCCCCNc1c([N+](=O)[O-])cc(C)cc1[N+](=O)[O-],28.9
18,N#Cc1cc(NC2CCCC2)c([N+](=O)[O-])cc1C#N,12.5
19,Cc1cc(C(=O)NC2CCCCCCC2)ccc1[N+](=O)[O-],-15.4
20,Cc1cc([N+](=O)[O-])c(NCCCCCCO)c([N+](=O)[O-])c1,11
